The values below come from ChEMBL document CHEMBL3988442, “University of Dundee, Small-Polar-MMV Screening Library” (2021).

In all, about 38,000 compounds went through this assay and about 1,200 (3.2%) showed an effect of 50% or more. The median lay at about -58%. Only a selection was taken, and strong results are over-represented in it overall.

This assay has as its system Plasmodium falciparum. Kind of assay: Calibr Malaria Delayed Death Assay SOP. The note with it: concentration 4.99e-06 (unit not given; other assays of the set use mol/L). More on the design: scale not given: in the data most compounds retested in dose-response had high values. Format: functional, organism-based.
Consider `CN(CCCc1ccccc1)C(=O)c1ccccc1NCC(=O)O`, for which the “Percent Effect” value was -16.6%.
The same measure for `Cc1cc(S(=O)(=O)N2CCC(S(C)(=O)=O)C2)ccc1F` (configuration not stated): -26.98%.
The same measure for `Cc1ccc(N2CC[C@H]3CO[C@H](CN(C)Cc4ccco4)[C@H]3C2)nn1.O=C(O)C(F)(F)F.O=C(O)C(F)(F)F`: -41.04%.
The same measure for `Cc1ccoc1C(=O)N1CCCC(CNS(C)(=O)=O)C1` (configuration not stated): -23.43%; for `O=C(NCCN1CCC(c2cccs2)CC1)Nc1cccs1`: 62.79%; for `O=C(COc1ccccc1NCc1ccc(F)cc1)N1CCOCC1`: -94.22%.
Take `CS(=O)(=O)NCc1cnc2n1CCN(Cc1ccco1)CC2.O=C(O)C(F)(F)F`: the “Percent Effect” value is reported as -61.12%.
The same measure for `CCNC(=O)Cc1ccc(-c2cccc3c2CCNC3)cc1`: -6.885%.
The same measure for `CC(=O)N1CCN(CCNS(=O)(=O)c2cc(F)cc(F)c2)CC1`: -120.9%.
The same measure for `O=c1c(CN2CCCCCC2)coc(O)c1CN1CCOCC1`: -41.33%; for `CCc1c(-c2ccccc2)nc2c(c(C)c(C)n2CCN(C)C)c1N`: 66.32%; for `COC(=O)CN1CCN(c2nc3c(s2)c(C)nn3C)C(C)C1=O` (configuration not stated): -95.69%.
For `NCC1(c2cccc(C(F)(F)F)c2)CCCCC1`, the “Percent Effect” value is listed as -1.273%.
In the case of `c1cc(-c2ccc3c(c2)C2(CCNCC2)CC3)ccn1`, the “Percent Effect” value was -27.62%.
The same measure for `COc1ccc(CN2C[C@@H]3COC[C@@H](N4CCN(C)CC4)[C@@H]3C2)cc1.O=C(O)C(F)(F)F.O=C(O)C(F)(F)F.O=C(O)C(F)(F)F`: 72.48%.
The same measure for `O=C(C1CC2(CCNCC2)CN1)N1CCN(c2cccc(Cl)c2Cl)CC1` (configuration not stated): 78.29%; for `CC(=O)N1CCN(C(=O)Cn2ccc3c(Cl)cccc32)CC1`: -40.91%; for `COc1coc(C(=O)Nc2nc(-c3ccccn3)cs2)cc1=O`: 19.28%.
On to `CN(Cc1ccccc1O)CC1CCCN(CCc2ccc(Cl)cc2)C1` (configuration not stated), for which the “Percent Effect” value is -82.77%.
As for `Clc1cc(CN2CCCN3CCCC3C2)c2ncccc2c1` (configuration not stated), the “Percent Effect” value was found to be 88.94%.
The same measure for `COc1ccccc1N1CCN(C(=O)CCc2nncn2C)C(C)C1` (configuration not stated): -70.09%; for `CCn1nccc1CNc1[nH]cnc2nncc1-2`: -100.3%; for `Cc1nc(CNC(=O)NCC(O)c2ccc(F)c(F)c2)cs1` (configuration not stated): -178.5%.
The same measure for `O=C(O)C(F)(F)F.O=C(O)C(F)(F)F.O=S1(=O)c2ccccc2C2(CCN(Cc3cccnc3)C2)N1CC1CC1` (configuration not stated): -8.635%; for `CCOC(=O)CC1(Nc2nc(C)nc3c2cnn3C)CCCCC1`: -28.38%; for `C[C@]1(O)CN(Cc2ncccc2F)CC[C@@H]1Oc1cccc(F)c1`: -43.28%.
The same measure for `Cc1noc(CN(C)CC2CCN(CCO)CC2)n1`: -70.26%; for `O=C(O)C(F)(F)F.O=C(c1ccccn1)N1C[C@H]2CCC[C@@]2(COCC2CCOCC2)C1`: -43.42%.
As to `CCCNc1ccc(C(=O)NCCc2ccc(Cl)cc2)cn1`, the “Percent Effect” value is recorded as -35.94%.
The same measure for `C=C(C)CSc1nnc(CCNC(=O)OC(C)(C)C)o1`: -85.15%; for `O=C(O)C(F)(F)F.O=C(O)C(F)(F)F.O=C(c1c[nH]cn1)N1CCC(F)(F)C2(CCN(c3ccccn3)C2)C1` (configuration not stated): -115.9%.
The same measure for `CNCCCNC1CCN(c2ccc(-n3ccnc3)cc2)CC1`: 32.68%; for `COc1ccc(C(NCc2cccc(C#N)c2)C2CC2)cc1` (configuration not stated): 47.49%; for `FC1(F)CCN(Cc2cccnc2)CC12CCN(c1cnccn1)C2.O=C(O)C(F)(F)F.O=C(O)C(F)(F)F.O=C(O)C(F)(F)F` (configuration not stated): -45.54%.
The same measure for `CCN1CCC(CNC(=O)c2cc(Cl)c[nH]2)CC1`: -105.8%; for `COCCCN1CCC(NC2CSCCc3ccccc32)CC1` (configuration not stated): -4.969%; for `COc1cccc(CNC(C)Cn2cccn2)c1OC.Cl` (configuration not stated): -25.91%.
Regarding `O=C(c1ccnn1-c1ccc2ccccn12)N1CCOCC1`, the “Percent Effect” value came to -129.8%.
With `CCC1CN(CC(=O)NCCN(CC)CC)c2ccccc2S1` (configuration not stated), the “Percent Effect” value is 75.77%.
As to `Cc1ccc(CCNC(=O)CC2COCCN2S(=O)(=O)N(C)C)o1` (configuration not stated), the “Percent Effect” value is reported as -12.87%.
The same measure for `CCN(C(=O)CN1CCn2c(C)nnc2C1)C1=CCCCC1`: 8.289%; for `COCC1CC2(CCN(Cc3cccc(C#N)c3)CC2)CN1C(C)C.O=C(O)C(F)(F)F.O=C(O)C(F)(F)F` (configuration not stated): 72.4%; for `O=C(Nc1ccccc1)N1C[C@H]2C[C@H](C(=O)N3CCOCC3)[C@@H](C1)O2`: -95.7%.
In the case of `COc1ccc(N2CCCC3(C2)CN(c2nncs2)CCO3)cc1` (configuration not stated), the “Percent Effect” value was determined as 87.98%.
In the case of `CC1CCN(CCCNS(=O)(=O)Cc2ccccc2F)CC1`, the “Percent Effect” value is recorded as 25.53%.
The same measure for `CC1CN(CC(=O)NC2CCCC2)CCN1c1ccc2nncn2n1` (configuration not stated): -5%; for `CS(=O)(=O)NCC1CCCN(Cc2ccc(F)c3cccnc23)C1` (configuration not stated): 9.25%; for `CCC(=O)N1CCC2(COCc3cnc(N4CCOCC4)nc32)C1` (configuration not stated): -52.14%.
Take `CCc1cccc(N2CCC(NC(=O)CCNC(N)=O)CC2)c1`: the “Percent Effect” value was -70%.
The same measure for `COc1ccc(CCNCc2ccco2)cc1OC`: 3.158%; for `CCc1cc(NCCc2cc(F)cc(F)c2)n2nccc2n1`: -125.8%; for `CC(C)N(CC1CCCN(Cc2ccon2)C1)C(=O)OC(C)(C)C` (configuration not stated): -9.372%.
For the molecule `Cc1cc(C2CCCN(CC(=O)N3CCCc4ccccc43)C2)n[nH]1` (configuration not stated), the “Percent Effect” value is given as -11.77%.
The same measure for `CCN(CC)CCn1cnc(-c2ccccc2)c1-c1cnn(CC)c1`: 18.58%.
For the molecule `CC(=O)NCCNC(=O)CN1CCCC1c1c(C)nn(C)c1C` (configuration not stated), the “Percent Effect” value is listed as -114%.
On to `Nc1cc(-c2cc(O)cc(C(=O)O)c2)c2cc[nH]c2n1`, for which the “Percent Effect” value was -8.693%.
Take `COc1c(C)cnc(CN2CCC(N(C)C(C)C(N)=O)CC2)c1C` (configuration not stated): the “Percent Effect” value worked out at 77.51%.
Take `CCN1CCC2(CC1)CC(NCc1cccs1)c1ccccc1O2.O=C(O)C(F)(F)F.O=C(O)C(F)(F)F` (configuration not stated): the “Percent Effect” value came out at 85.8%.
Turning to `Cn1cccc1C(CNC(=O)COc1ccc(Cl)cc1Cl)N1CCCC1` (configuration not stated), the “Percent Effect” value is 74.07%.
Take `O=C(Cn1ccc2ccc(Br)cc21)NC[C@@H]1CCCN2CCCC[C@H]12`: the “Percent Effect” value turned out to be 78.77%.
The same measure for `CC(=O)N1CCC2(CC1)C(=O)N(c1cccnc1)c1ccc(F)cc12`: -45.42%; for `COc1ccc(NCC(=O)NCC(=O)N2CCCC2)c(C(F)(F)F)c1`: -93.16%.
As for `CCC1(CC)CC(=O)N(CC(O)c2cccc(F)c2)C1=O` (configuration not stated), the “Percent Effect” value is given as -47.43%.
The same measure for `CCn1c(C)cc(C(=O)Nc2ccccc2CN(C)C(C)=O)c1C`: -65.04%.
The same measure for `COCCN1CC[C@H](OC)[C@@H]1Cc1ccccc1.O=C(O)C(F)(F)F`: 62.78%; for `CC(C)CC(=O)N1CCC2(CC1)OC(C(N)=O)Cn1ccnc12.O=C(O)C(F)(F)F` (configuration not stated): -41.43%; for `COc1ccccc1CNC(=O)N1CCN(Cc2cc(C)on2)CC1`: -4.63%.
Take `CC(C)Nc1ncnc2c1CCN(C(=O)c1ccccc1F)CC2.O=C(O)C(F)(F)F`: the “Percent Effect” value was -96.03%.
As for `COC1CCN(CCNC(=O)NCC(C)c2cccc(C)c2)CC1` (configuration not stated), the “Percent Effect” value turned out to be 54%.
The same measure for `CNc1oc(-c2cc(S(=O)(=O)N3CCCC3)c(C)o2)nc1C#N`: -60.45%; for `CCN1CCN(CCNC(=O)c2sc(C(C)C)nc2C)CC1`: -17.43%.
For `Cn1ccnc1-c1cn(CCCc2nnc(N)s2)nn1`, the “Percent Effect” value is -41.76%.
As to `COc1ccc(CN2C[C@@H](CN(C)CCO)[C@@H](CO)C2)cc1Cl`, the “Percent Effect” value is recorded as -13.19%.
Turning to `CC(NCc1ccncc1)c1cc2c(cc1Br)OCCO2` (configuration not stated), the “Percent Effect” value is given as 7.247%.
The same measure for `Cc1ccccc1SCC(=O)NC1CCC(O)CC1` (configuration not stated): -39.35%.
`Cc1c(C(=O)N2CCN(C)CC2)n(C)c2ccc(Cl)cc12`: the “Percent Effect” value is given as -1.924%.
The same measure for `Cc1nc(CN2CCc3cnc(C(C)C)nc3C2)oc1C`: -83.71%.
The same measure for `Cn1cc(CN2CCCC(CCc3ccc(F)cc3F)C2)cn1` (configuration not stated): 88.72%.
Consider `COc1ccccc1OC1CN(C(=O)C(c2ccc(F)cc2)N(C)C)C1` (configuration not stated), for which the “Percent Effect” value is 0.4692%.
Consider `Cc1ccc(OCCN(C)C2CCOC2=O)cc1` (configuration not stated), for which the “Percent Effect” value is listed as -120.6%.
With `CC(C)CNC(=O)CN(Cc1ccc(F)cc1)S(C)(=O)=O`, the “Percent Effect” value is given as -57.65%.
Consider `Cc1ccc(C(CNCc2nccn2C)N2CCOCC2)s1` (configuration not stated), for which the “Percent Effect” value is recorded as -32.15%.
With `Cl.Cn1nc(C2CCCN(Cc3ccccc3)C2)c2nccnc21` (configuration not stated), the “Percent Effect” value was -32.54%.
The same measure for `CC(NCc1cnc(N2CCOCC2)nc1)c1ccc(Cl)s1.Cl` (configuration not stated): -27.68%; for `COc1ncc(C(=O)NCc2ccc(Br)cc2)cn1`: -41.11%.
For the molecule `Cn1ncc2c1CCCC2NCc1ccc(OCc2cccnc2)cc1` (configuration not stated), the “Percent Effect” value is on record as 4.43%.
As for `N[C@H]1CN(C(=O)c2cnc3cc(Cl)ccc3c2O)C[C@@H]1C1CC1`, the “Percent Effect” value is recorded as -23.25%.
The same measure for `Cc1cc2nc(C(C)C)cc(N3CCN(c4ccc(O)cc4)CC3)n2n1`: -69.46%; for `O=C1N(Cc2cccc(F)c2F)CCCC1(O)CNCc1ccccn1` (configuration not stated): 0.3162%.
In the case of `O=C1CC(c2ccccc2)c2cnn(C3CCCC3)c2N1` (configuration not stated), the “Percent Effect” value is given as -174.4%.
With `O=C(O)C(F)(F)F.c1ccc(NC[C@@H]2CCC[C@@H]3CN(c4ncccn4)C[C@@H]32)nc1`, the “Percent Effect” value came out at 71.6%.
The same measure for `Cc1nc(C(C)C)sc1C(=O)NCCSc1nccn1C`: -107.8%; for `Cc1noc(C)c1CN1CCN(CCN(C)C)c2ncccc2C1.O=C(O)C(F)(F)F.O=C(O)C(F)(F)F.O=C(O)C(F)(F)F`: 19.65%; for `CNS(=O)(=O)c1cccc(C(C)NCc2cccc(C)c2C)c1` (configuration not stated): 68.88%.
As to `O=C1CC(c2ccc3c(c2)OCO3)c2c(n3ccsc3nc2=O)N1` (configuration not stated), the “Percent Effect” value is given as -91.85%.
For `Cc1cccc(NC(=O)c2ccc(-n3cncn3)nn2)n1`, the “Percent Effect” value is -82.38%.
Regarding `CCOC(=O)N[C@H]1C[C@@H](C(=O)NCCc2cccc(Cl)c2)N(C)C1`, the “Percent Effect” value was found to be -112.6%.
As for `COCc1nnc(NC(=O)CN2C(=O)c3ccccc3NC2C(C)C)s1` (configuration not stated), the “Percent Effect” value was -66.52%.
On to `Cc1n[nH]cc1CNC1CCN(c2ccc(F)cc2)CC1.Cl`, for which the “Percent Effect” value worked out at -38.43%.
Regarding `O=C(O)CCC(=O)N1CCC(c2noc3cc(F)ccc23)CC1`, the “Percent Effect” value is given as -92.3%.
The same measure for `CCOCC1CN(S(=O)(=O)CC)Cc2cnn(CC3CC3)c21.O=C(O)C(F)(F)F` (configuration not stated): -13.24%.
The same measure for `Cc1[nH]c(=O)[nH]c(=O)c1CN1CCCC(CCc2ccccc2F)C1` (configuration not stated): -31.73%.
